# Results filed as inconclusive are left out. A number with no mark means an inactive call. Activity calls are given as the source filed them. Calls follow the shape of the dose curve; as a rule, active = well fitted inhibition curve with a large enough effect; inconclusive = small, poorly fitted or top-dose-only effect; inactive = flat fitted curve, though single readings scatter.
# Experiments:
# [1] = Drug repurposing screens with cells derived from glioblastoma tumor samples (AID 1345199); settings: GBM patient neurospheres viability, ATP luminescence, 48 h; also: nearly all actives have a fitted effect of over 40% in size
# Summary of the method: (§1)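 Primary testing used CD133+ neurospheres from four GBM patients, seven concentrations, 48 h exposure and ATP-based viability; confirmation added three slower-growing patient lines.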
# astro = control astrocytes; assay: as above; settings: viability, ATP luminescence, 48 h; series mostly up to 45.9 µM
# Summary of the method: as §1
# [2] = at 45.9 µM (top of the series), tumour line B
# [3] = at 45.9 µM (top of the series), tumour line D
# [4] = at 46.1 µM (top of the series), tumour line C
# [5] = at 20 µM (top of the series), tumour line C
# % is scaled to controls: 0 for no effect and ±100 for the full control effect; potency is read from the fitted curve at half-maximal effect.
compound,measurement,setting,value
CCCCCCCCCCCCCCCC(=O)OC[C@@H](O)[C@H]1OC[C@H](O)[C@H]1O,"activity, negative = cell killing",[1]; [2],-4.52%
same,"activity, negative = cell killing",[1]; [3],10.4%
same,"activity, negative = cell killing",[1]; [4],-6.66%
same,Potency,astro,inactive
CC1CC(O)CC(C)(C)C1 (stereo not drawn),"activity, negative = cell killing",[1]; [2],-5.77%
same,"activity, negative = cell killing",[1]; [3],-9.42%
same,"activity, negative = cell killing",[1]; [4],-22%
same,Potency,astro,inactive
C[Se]CC[C@H](N)C(=O)O,"activity, negative = cell killing",[1]; [2],-12.9%
same,"activity, negative = cell killing",[1]; [3],-0.664%
same,"activity, negative = cell killing",[1]; [4],-22.8%
same,Potency,astro,inactive
COc1ccc(/C=C/C(=O)O)cc1,"activity, negative = cell killing",[1]; [2],6.24%
same,"activity, negative = cell killing",[1]; [3],-5.33%
same,"activity, negative = cell killing",[1]; [4],9.31%
same,Potency,astro,inactive
C#C[C@]1(O)CC[C@H]2[C@@H]3CCC4=C(CCC(=O)C4)[C@H]3CC[C@@]21C,"activity, negative = cell killing",[1]; [5],-4.47%
same,"activity, negative = cell killing","[1]; at 21.2 µM (top of the series), tumour line B",-8.06%
same,"activity, negative = cell killing","[1]; at 21.2 µM (top of the series), tumour line D",-3.97%
same,Potency,astro,inactive
NC(=O)[C@@H]1C[C@]2(NC(=O)NC2=O)c2cc(F)ccc2O1,"activity, negative = cell killing",[1]; [2],-9.48%
same,"activity, negative = cell killing",[1]; [3],3.75%
same,"activity, negative = cell killing",[1]; [4],-17.3%
same,Potency,astro,inactive
C[C@]12CCC(=O)C[C@@H]1CC[C@@H]1[C@@H]2CC[C@]2(C)C=CC[C@@H]12,"activity, negative = cell killing",[1]; [2],-7.67%
same,"activity, negative = cell killing",[1]; [3],-11.4%
same,Potency,[1]; tumour line A,20 µM (active)
same,Potency,astro,inactive
O=c1[nH]c(=O)n([C@H]2C[C@H](O)[C@@H](CO)O2)cc1/C=C/Br,"activity, negative = cell killing",[1]; [2],-10.7%
same,"activity, negative = cell killing",[1]; [3],-3.23%
same,"activity, negative = cell killing",[1]; [4],-17.1%
same,Potency,astro,inactive
NCC[C@H](O)C(=O)N[C@@H]1C[C@H](N)[C@@H](O[C@H]2O[C@H](CN)[C@@H](O)[C@H](O)[C@H]2O)[C@H](O)[C@H]1O[C@H]1O[C@H](CO)[C@@H](O)[C@H](N)[C@H]1O,"activity, negative = cell killing",[1]; [2],-16.5%
same,"activity, negative = cell killing",[1]; [3],-17.9%
same,"activity, negative = cell killing",[1]; [4],-4.11%
same,Potency,astro,inactive
CC(C)(Oc1ccc(C2CCCc3ccccc32)cc1)C(=O)O (stereo not drawn),"activity, negative = cell killing",[1]; [2],-18.2%
same,"activity, negative = cell killing",[1]; [3],-16.7%
same,"activity, negative = cell killing","[1]; at 46 µM (top of the series), tumour line A",-21.9%
same,Potency,astro,inactive
CCOC(=O)Cc1ccc(-c2ccccc2)cc1,"activity, negative = cell killing",[1]; [2],-6.74%
same,"activity, negative = cell killing",[1]; [3],-7.57%
same,"activity, negative = cell killing",[1]; [4],36.2%
same,Potency,astro,inactive
O=C(O)COc1ccc(CCNS(=O)(=O)c2ccccc2)s1,"activity, negative = cell killing",[1]; [2],-8.15%
same,"activity, negative = cell killing",[1]; [3],-13.5%
same,"activity, negative = cell killing",[1]; [4],-21.9%
same,Potency,astro,inactive
C=CCCCCCCCCC(=O)OC,"activity, negative = cell killing",[1]; [2],-4.31%
same,"activity, negative = cell killing",[1]; [3],-1.83%
same,"activity, negative = cell killing",[1]; [4],7.19%
same,Potency,astro,inactive
CCN(CC)C(=O)[C@]1(c2ccccc2)C[C@@H]1CN,"activity, negative = cell killing",[1]; [2],-4.91%
same,"activity, negative = cell killing",[1]; [3],-13.9%
same,"activity, negative = cell killing",[1]; [4],-22.9%
same,Potency,astro,inactive
O=C(OC[C@H]1O[C@](O)(COC(=O)c2cccnc2)[C@@H](OC(=O)c2cccnc2)[C@@H]1OC(=O)c1cccnc1)c1cccnc1,"activity, negative = cell killing",[1]; [2],-19%
same,"activity, negative = cell killing",[1]; [3],-0.117%
same,"activity, negative = cell killing",[1]; [4],-25.9%
same,Potency,astro,inactive
CO[C@H]1O[C@@H]2O[C@@]3(C)CC[C@H]4[C@H](C)CC[C@@H]([C@H]1C)[C@@]24OO3,"activity, negative = cell killing",[1]; [2],-14.7%
same,"activity, negative = cell killing",[1]; [3],1.49%
same,"activity, negative = cell killing",[1]; [4],-10.2%
same,Potency,astro,inactive
CC(C)(C)NC[C@H](O)COc1ccccc1C1CCCC1,"activity, negative = cell killing",[1]; [5],19%
same,Potency,[1]; tumour line A,4.47 µM (active)
same,Potency,[1]; tumour line D,12.6 µM (active)
same,Potency,astro,inactive
CCOc1ccc(NC(=S)Nc2ccc(OCC)cc2)cc1,"activity, negative = cell killing",[1]; [2],-13.1%
same,"activity, negative = cell killing",[1]; [3],-11.1%
same,"activity, negative = cell killing",[1]; [4],-27.8%
same,Potency,astro,inactive
O=C1c2ccccc2C(=O)C1c1ccc(Cl)cc1,"activity, negative = cell killing",[1]; [2],-10.4%
same,"activity, negative = cell killing",[1]; [3],-11.7%
same,"activity, negative = cell killing",[1]; [4],-10.5%
same,Potency,astro,inactive
OC[C@H]1OC([S-])[C@H](O)[C@@H](O)[C@@H]1O.[Au+] (stereo partly drawn),"activity, negative = cell killing",[1]; [2],-5.43%
same,"activity, negative = cell killing",[1]; [3],-19.5%
same,"activity, negative = cell killing",[1]; [4],-19.6%
same,Potency,astro,inactive
COc1ccc(C(=O)c2ccc(C)cc2)c(O)c1,"activity, negative = cell killing",[1]; [2],-19.8%
same,"activity, negative = cell killing",[1]; [3],-4.36%
same,"activity, negative = cell killing",[1]; [4],-21.4%
same,Potency,astro,inactive
Oc1ccc(Cl)c2c1CCC2,"activity, negative = cell killing",[1]; [2],-12.8%
same,"activity, negative = cell killing",[1]; [3],-3.41%
same,"activity, negative = cell killing",[1]; [4],-12.7%
same,Potency,astro,inactive
Cc1ccc(C(C)(C)c2ccc(C)cc2)cc1,"activity, negative = cell killing",[1]; [2],-5.24%
same,"activity, negative = cell killing",[1]; [3],-1.07%
same,"activity, negative = cell killing",[1]; [4],-10.1%
same,Potency,astro,inactive
O=C(CCCCCCCCCCCCC1CCCC1)Nc1ccc(S(=O)(=O)c2ccc(NC(=O)CCCCCCCCCCCCC3CCCC3)cc2)cc1,"activity, negative = cell killing",[1]; [2],0.38%
same,"activity, negative = cell killing",[1]; [3],-17.2%
same,"activity, negative = cell killing",[1]; [4],-32.4%
same,Potency,astro,inactive
Cc1ncc(C[n+]2csc(CCOP(=O)(O)OP(=O)(O)O)c2C)c(N)n1,"activity, negative = cell killing",[1]; [2],-10%
same,"activity, negative = cell killing",[1]; [3],-6.5%
same,"activity, negative = cell killing",[1]; [4],18.5%
same,Potency,astro,inactive
CCN(CC)CCOc1ccccc1OC,"activity, negative = cell killing",[1]; [2],5.43%
same,"activity, negative = cell killing",[1]; [3],-13.8%
same,"activity, negative = cell killing",[1]; [4],-28.2%
same,Potency,astro,inactive
C[C@@H](O)[C@H]1C(=O)N2C(C(=O)[O-])=C(SC3Cn4cnc[n+]4C3)[C@H](C)[C@H]12 (stereo partly drawn),"activity, negative = cell killing",[1]; [2],-14.6%
same,"activity, negative = cell killing",[1]; [3],-27.3%
same,"activity, negative = cell killing",[1]; [4],-6.91%
same,Potency,astro,inactive
